# The list is not random: actives were taken first. Their share in the collection is about 19%.
# TDP1 cell CPT = qHTS for Inhibitors of human tyrosyl-DNA phosphodiesterase 1 (TDP1): qHTS in cells in presence of CPT; chicken DT40 Tdp1-/-;hTDP1 cells + 20 nM CPT, ATP luminescence, 48 h; Potency, µM (doses to about 46.2 µM), for the others: at the top dose activity change, negative = growth inhibition, usual class: inhibitors; 420,000 compounds, 12% hits; further: potency means the concentration at half of the fitted maximal effect; nearly all actives have a fitted effect of over 55% in size
#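 Chicken DT40 Tdp1-/- cells complemented with human TDP1, 400 cells/well, exposed to compounds plus 20 nM camptothecin for at least 48 h at 37 C; viability read as ATP content by CellTiter-Glo luminescence.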
# HT1080-NT tox = qHTS for induction of synthetic lethality in tumor cells producing 2HG: qHTS for the HT-1080-NT fibrosarcoma cell line; Potency, µM (doses to about 46.1 µM), inactives show at the highest dose activity, negative = less viability, actives largely listed as cytotoxic; 360,000 compounds, 1.6% hits; HT-1080-NT fibrosarcoma viability, CellTiter-Glo ATP luminescence, 48 h; AID 686970, 2013;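 further: NT is the 2HG producing partner of a matched IDH1 knockdown line; potency means the concentration at half of the fitted maximal effect; 0% = DMSO-treated cells and -100% = media-only wells without cells; nearly all actives have a fitted effect of over 55% in size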
#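 HT-1080-NT; 750 cells/well; 5% FBS RPMI; 48 h compound, 37 degrees C; CellTiter-Glo luminescence; curve fitting and curve-class assignment.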
# HT1080 IDH1KD tx = qHTS for induction of synthetic lethality in tumor cells producing 2HG: qHTS for the HT-1080-IDH1KD cell line; HT-1080 IDH1 knockdown viability, ATP luminescence, 48 h; 360,000 compounds, 2% hits; Potency, µM (series often up to 46.1 µM), inactives show at the highest dose activity, negative = toxicity, usual class: cytotoxic;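 further: potency means the concentration at half of the fitted maximal effect; 0% = DMSO wells and -100% = cell-free medium wells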
#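 IDH1KD HT-1080 cells, 750/well, RPMI + 5% FBS; compound pinned after 2 h settling; 48 h, 37 °C; CellTiter-Glo luminescence; % activity normalised to DMSO and no-cell wells; curves fitted, classed by r2 and efficacy.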
# DT40 TDP1 no CPT = qHTS for Inhibitors of human tyrosyl-DNA phosphodiesterase 1 (TDP1): qHTS in cells in absence of CPT; DT40 Tdp1-/- hTDP1 cells, no CPT, ATP luminescence, 48 h; 420,000 compounds, 15% hits; Potency, µM (doses to about 46.2 µM), without a hit: top-dose activity change, negative = growth inhibition, hits mostly inhibitors; further: potency means the concentration at half of the fitted maximal effect; nearly all actives have a fitted effect of over 55% in size
#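 Camptothecin absent (DMSO only). Human TDP1-complemented DT40 knockout cells, 400 cells/well, 37 °C for minimum 48 hr; ATP measured via CellTiter-Glo, 30 min dark incubation, luminescence.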
# IL-1B inflam inh = qHTS for Inhibitors of Inflammasome Signaling: IL-1-beta AlphaLISA Primary Screen. THP-1 LPS/ATP IL-1B secretion, AlphaLISA, 16 h; stronger effect = lower value. 360,000 compounds, 4.7% hits. activity change, % at 57.5 µM. AID 743279, 2014; in the data active means activity change below about -50%; inconclusive means mostly about -30% to -49%
#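 THP-1 cells pretreated 1 hr with compounds (up to 57.5 uM final), then stimulated with LPS (250 ng/mL final) plus ATP (1.25 mM final); secreted IL-1B measured by AlphaLISA after 16 hr, decreased signal indicating inhibition.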
# The depositor's hits bear a star; i = inactive; ? = inconclusive; · = no result given; [ ] = dose if it differs, or a comment. Unless noted, the call rests on the fitted dose curve; in most records, active means well fitted curve in the direction sought with a large enough effect; inconclusive means small, poorly fitted or top-dose-only effect, or another doubt; inactive means no such curve, though single readings can be large; an effect the other way counts as inactive or inconclusive. Unless noted, on the % scale 0 is the no-effect control and ±100 the full control effect.
SMILES,TDP1 cell CPT,HT1080-NT tox,HT1080 IDH1KD tx,DT40 TDP1 no CPT,IL-1B inflam inh
C/C(=N\NC(=O)CO/N=C(\C)c1cccs1)c1ccc(N)cc1,-4%,1%,0%,-3%,19
OCCCNc1ncnc2c1ncn2[C@H]1CN(C2CCCC2)C[C@@H](CO)O1,-13%,23%,-9%,-7%,33
Cc1ccccc1-c1nc2cc(Cl)ccc2c(=O)o1,?,0%,-3%,16µM*,0
Cc1ccc(NC(=O)c2cccc(N3CCCS3(=O)=O)c2)cc1,?,·,·,-13%,·
CCOC(=O)c1cc2c(=O)n3ccccc3nc2n(CC2CCCO2)c1=NC(=O)c1ccccc1OCC (configuration not stated),16µM*,·,·,15µM*,·
COc1ccc(CNC(=O)c2ccc3nc(CCc4ccccc4)oc3c2)c(OC)c1,-19%,·,·,?,·
Cc1cc(C(F)(F)F)nn1Cc1ccc(C(=O)NCc2ccco2)o1,16µM*,-1%,?,13µM*,-19
O=C(Nc1ccc(Nc2ccccc2)cc1)c1ccc(Br)cc1,?,-18%,-9%,-20%,7
CC(=O)c1cc(CC=C(C)C)c(O)c(CC=C(C)C)c1O,?,-18%,-26%,?,-14
CC1CCCN(CC(=O)Nc2ccc(S(=O)(=O)N3C(C)CCCC3C)cc2)C1 (configuration not stated),?,0%,-11%,16µM*,-20
COc1ccccc1NC(=O)N(C)C[C@@H]1OCc2cnnn2CCCC(=O)N([C@@H](C)CO)C[C@@H]1C,-2%,4%,6%,6%,12
Cc1ccc(/C=C/c2ccc(N(C)C)cc2)[n+](C)c1,0.52µM*,-30%,?,0.41µM*,-2
O=C(NCc1cccs1)C1Cc2c(-c3ccc(Cl)cc3)ccnc2O1 (configuration not stated),1.5µM*,?,2.1µM*,1.8µM*,51
CCOC(=O)C1CCN(C(=O)COc2ccc3c(c2)OCO3)CC1,-9%,16%,14%,1%,-6
CNC(=S)N1CCC(Cc2ccccc2)CC1,-1%,14%,5%,-3%,-5
CN(Cc1ccccc1)Cc1c[nH]c2ccccc12,5.8µM*,-8%,0%,21µM*,?
COc1ccc(-c2ccc(NS(=O)(=O)c3cccc(C)c3)cc2)nn1,?,·,·,29µM*,·
C/C(=N\Nc1cc(N2CCOCC2)nc(C)n1)c1ccc(F)cc1,?,-18%,-16%,?,?
CC1=C(SCc2ccccc2)C(=O)c2ccccc2C1=O,2.6µM*,9.2µM*,26µM*,3.3µM*,-70*
CCN(CC)c1ccc(N2C(=NC(=O)C3CCCO3)SC3CS(=O)(=O)CC32)cc1 (configuration not stated),-1%,9%,11%,15%,?
O=C(NC(=S)Nc1ccccc1)c1ccc(-c2ccccc2)cc1,?,9%,7%,18µM*,-7
COc1ccccc1-n1cnc2cc(NCc3ccco3)ccc21,1.5µM*,5.2µM*,?,1.3µM*,-4
Cn1c(SCC2CCCO2)nnc1C1CCN(Cc2ccc(-c3cccc(Cl)c3)o2)CC1 (configuration not stated),0%[9.04 µM],·,·,?,·
Cc1ccc(CNC(=O)C2COc3ccccc3C2)cc1 (configuration not stated),0%,·,·,-22%,·
COC(=O)/C=c1/s/c(=C(/C#N)C(=O)NCc2ccccc2)n(-c2ccccc2)c1=O,-11%,0%,2%,-3%,-24
SMILES,TDP1 cell CPT,HT1080-NT tox,HT1080 IDH1KD tx,DT40 TDP1 no CPT,IL-1B inflam inh
COc1ccc(CCN2CCCC(CN(C)Cc3cc(OC)c(OC)c(OC)c3)C2)cc1 (configuration not stated),21µM*,-23%,?,16µM*,-14
C=CCNCCOc1ccc(C)cc1[N+](=O)[O-],-2%,0%,-4%,7%,-21
Cn1cnc([N+](=O)[O-])c1Oc1ccccc1,18µM*,-12%,-15%,?,?
CCOC(=O)C1(Cc2cccc(Cl)c2)CCCN(C(=O)c2cc(C)[nH]n2)C1 (configuration not stated),-22%,3%,3%,-27%,7
O=[N+]([O-])c1cc2no[n+]([O-])c2cc1N1CCCCC1,0.58µM*,12%,-2%,0.92µM*,-78*
CC(=O)C1=C(O)CC(C)(C)CC1=NCc1nc2ccccc2[nH]1,?,20%,20%,16µM*,47
Cc1cc(C)c2nc(-c3ccccn3)cc(C(=O)N3CCCC3)c2c1,?,-13%,-18%,-20%,-15
CC(C)(C)OC(=O)C[C@H]1C/C=C\C[C@H](CC(=O)N(CCO)Cc2ccccc2)C(=O)N2CCC[C@H]2COC1=O,26µM*,12%,3%,?,-19
COc1cccc(C(=O)Oc2ccc(/C=N/Nc3ccc(C(=O)O)cc3)cc2OC)c1,?,-28%,-11%,29µM*,-1
CC(=O)N1CCOc2ccc(S(=O)(=O)N3CCCC(C)C3)cc21 (configuration not stated),4%,2%,6%,?,18
CN(Cc1ccc(F)cc1)C(=O)c1cccc(S(=O)(=O)N2CCN(c3ccc(F)cc3)CC2)c1,16µM*,?,-16%,15µM*,-58*
COc1ccc(S(=O)(=O)Nc2ccccn2)cc1,5%,5%,15%,4%,6
O=C(OCc1ccccc1)/C(=C(\O)c1ccccc1Br)c1ccc(-c2ccccc2)cn1,-14%,19%,13%,?,-10
Cn1c(=O)c2cc(NC(=O)CCc3cccnc3)ccc2n1Cc1ccc(F)cc1,16µM*,-4%,-5%,?,-3
O=C(Nc1ccc2nc(SCC(=O)N3CCc4ccccc43)sc2c1)c1ccc(Cl)cc1,9.2µM*,·,·,12µM*,·
CCCc1nnc(NC(=O)CCS(=O)(=O)c2ccccc2)s1,2.3µM*,-27%,-4%,5.2µM*,-58*
COc1ccc(-c2sc(C(=O)c3ccc(Cl)cc3Cl)cc2CC(=O)O)cc1,?,?,?,?,32
COc1ccc(N2C[C@H](Cc3ccccc3)[C@@H](CC(=O)Nc3ccccc3)C2=O)cc1,?,-5%,-7%,21µM*,-6
Cc1ccc(C(C[N+](=O)[O-])Sc2ccc(N)cc2)cc1 (configuration not stated),4.1µM*,?,16µM*,6.5µM*,·
CCc1ccc(OCc2ccc(C(=O)OC)o2)cc1,0%,4%,-1%,6%,9
